# Sampled rows, rich in hits. Any-hit rate of the full collection: about 9%.
# HTT ATP protect: protects HTT-Q103 PC12 cells, measured by ATP; PC12 HTT-Q103 induced, cytoprotection, ATP luminescence, 40 h; Potency, µM (series often up to 56.4 µM), inactives show cytoprotection (ATP increase), most hits filed as activators; 0.14% of 230,000 active; also: % of control where 0% means no effect; nearly all actives have a fitted effect of over 45% in size
#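 Readout: ATPlite luminescence (ATP level). Model: stable PC12, inducible Htt exon1 Q103-GFP. Inducer: tebufenozide, 100 nM final. Compounds: dose series. No G418 in medium.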
# HTT aggregate: inhibitors of mutant huntingtin aggregate formation in PC12 cells. Potency, µM (highest dose often 46.1 µM), for the others: at the top dose activity change, negative = inhibition, actives largely listed as inhibitors. 1.1% of 220,000 active. AID 1688. PC12 HttQ103-GFP aggregates, Acumen cytometry, 40 h; also: % is scaled to controls: 0 for no effect and ±100 for the full control effect; nearly all actives have a fitted effect of over 60% in size
#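 Ecdysone-promoter PC12 model expressing HTT exon 1 Q103 fused to GFP, induced by tebufenozide at 100 nM final. Compounds titrated; aggregates sized 1–25 µm scored on a 488 nm laser cytometer.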
# ALDH1A1 block: ALDH1A1 (human) enzyme inhibition; P00352; Purified ALDH1A1, NADH fluorescence, propionaldehyde substrate; Potency, µM (doses to about 75.3 µM), inactives show at the highest dose activity, negative = inhibition, most hits filed as inhibitors; 7.3% of 220,000 active; AID 1030; active = well fitted inhibition curve with a large enough effect, not every such curve was filed as active; inconclusive = small, poorly fitted or top-dose-only effect, or another doubt; inactive = no such curve, though single readings can be large or run the other way;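 also: plate controls were no enzyme wells and a reference inhibitor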
# Lamin A splicing: LMNA splicing modulation; HeLa LMNA splicing GFP/RFP minigene ratio, 48 h; Potency, µM (doses to about 46.1 µM), inactives show at the top dose ratio change, negative = inhibition, actives largely listed as inhibitors; 0.01% of 200,000 active; AID 1487; active = well fitted inhibition curve with a large enough effect in the signal ratio, with a control signal flat, not every such curve was filed as active; inconclusive = small, poorly fitted or top-dose-only effect, or effect the other way, or a change in a side signal; the % refers to the signal ratio; also: % is scaled to controls: 0 for no effect and ±100 for the full control effect
#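 Read-out is the ratio of GFP to DsRed2 object intensity, acquired by 488 nm laser-scanning cytometry on HeLa lamin A-EGFP minigene reporter cells. Compound incubation 48 hrs at 37 °C in Opti-MEM with 2% FBS; DMSO 0.5% final.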
# Luc counter: counter-screen: inhibitors of Kinase-Glo firefly luciferase | Kinase-Glo luciferase, ATP luminescence, 8 min | Potency, µM (titrated, usually from 38.3 µM), without a hit: at the top dose activity change, negative = inhibition, actives largely listed as inhibitors | 0.28% of 200,000 active | AID 1379; also: % is scaled to controls: 0 for no effect and ±100 for the full control effect; nearly all actives have a fitted effect of over 60% in size
#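 Recombinant Kinase-Glo luciferase, 10 uM ATP (linear range), luciferin; imidazole pH 7.2 / KCl / MgCl2 / Tween / BSA buffer; 8 min RT; luminescence.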
# HPGD block: inhibitors of human 15-hydroxyprostaglandin dehydrogenase (HPGD); purified HPGD, NADH fluorescence kinetic, PGE2 substrate; 4.3% of 150,000 active; Potency, µM, without a hit: top-dose activity change, negative = inhibition, hits mostly inhibitors; active = well fitted inhibition curve with a large enough effect, not every such curve was filed as active; inconclusive = small, poorly fitted or top-dose-only effect, or another doubt; inactive = no such curve, though single readings can be large or run the other way; also: % is scaled to controls: 0 for no effect and ±100 for the full control effect
# Target sequence (P15428 whole entry, looked up): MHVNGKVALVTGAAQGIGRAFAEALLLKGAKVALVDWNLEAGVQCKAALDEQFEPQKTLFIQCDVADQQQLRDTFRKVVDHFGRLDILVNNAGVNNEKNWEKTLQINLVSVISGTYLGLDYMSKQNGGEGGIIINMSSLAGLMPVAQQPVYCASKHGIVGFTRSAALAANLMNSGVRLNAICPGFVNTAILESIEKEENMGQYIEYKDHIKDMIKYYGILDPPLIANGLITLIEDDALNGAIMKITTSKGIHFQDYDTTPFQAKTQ
#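 NADH formation kinetics: reaction with 30 uM PGE2 and 1 mM NAD+ (final), 20 nM enzyme, Tris-HCl pH 8 with Tween 20, after 15 min compound preincubation at room temperature. Fluorescence change, last versus first of five reads.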
# * = called active by the depositor; u = inconclusive; x = no result shown; [ ] = remark or other dose. Unless noted, calls follow the shape of the dose curve; as a rule, active = well fitted curve in the direction sought with a large enough effect; inconclusive = small, poorly fitted or top-dose-only effect, or another doubt; inactive = no such curve, though single readings can be large; an effect the other way counts as inactive or inconclusive. Potency is read from the fitted curve at half-maximal effect.
SMILES,HTT ATP protect,HTT aggregate,ALDH1A1 block,Lamin A splicing,Luc counter,HPGD block
CCC(C(=O)Nc1ccsc1C(=O)OC)c1ccccc1 (configuration not stated),-69.9%,-6.2%[9.22 µM],11.2µM*,x,3.3%,x
COc1ccc(N=C2O/C(=C/c3sc(=S)n(CC4CCCO4)c3O)N=C2C#N)cc1 (configuration not stated),26.8%[10 µM],3.5%[9.22 µM],1.12µM*,x,x,x
Cc1nn(CCc2n[nH]c(=S)n2C)c(C)c1Br,24.6%,3.9%,-13.6%,6.2%,-2.3%,-12.0%
CCN(CC)c1nc2c(s1)C(=O)CC(C)(C)C2,-17.5%,-10.1%[9.22 µM],12.6µM*,15.3%,0.1%,-13.4%
Cc1ccc(CCNC(=O)Cn2cccc2)cc1,17.4%[10 µM],2.9%,-10.0%,-7.6%,-4.0%,14.1µM*
CCCC1Nc2ccc(C(=O)O)cc2C2C=CCC12 (configuration not stated),10.6%[10 µM],-10.1%,u,u,-1.8%,u
Cc1ccc(-n2c(O)c(/C=N/NC(=O)C3COc4ccccc4O3)c3ccccc3c2=O)cc1 (configuration not stated),x,u,u,-9.6%,4.4%,-23.2%
Cc1ccccc1NCC(=O)N=Nc1c(O)[nH]c2ccc([N+](=O)[O-])cc12,17.4%[10 µM],3.1%[9.22 µM],x,x,x,x
O=C(C1=NN[C@@H]2C(=O)N(c3cccc(F)c3)C(=O)[C@H]12)c1cnccn1,-19.6%[10 µM],6.3%[9.22 µM],6.31µM*,x,x,x
COc1nc(OC)nc(Oc2ccc(Cl)cc2[N+](=O)[O-])n1,x,14.1%,7.3%,3.0%,0.8%,-3.1%
CC1CCc2sc(C(=O)NN=C3CCC(c4ccccc4)CC3)cc2C1 (configuration not stated),-5.7%[10 µM],u,1.26µM*,6.1%,-1.3%,-16.5%
c1ccc(Cc2nnc(N3CCOCC3)c3ccccc23)cc1,-17.5%,-0.1%[9.22 µM],-4.1%,4.8%,5.1%,25.1µM*
Fc1ccc(CSc2nnc(-c3cccnc3)n2Cc2ccco2)cc1,-16.5%,4.2%,-5.2%,3.9%,-0.5%,-17.4%
Cc1ccc(-c2csc3ncnc(NCCN4CCOCC4)c23)cc1,-35.8%,-31.9%,6.5%,u,1.1%,5.3%
O=C(c1ccc2c(=O)n(Cc3ccco3)c(=S)[nH]c2c1)N1CCN(Cc2ccccc2)CC1,-8.9%,-24.9%,u,u,1.2%,-5.5%
Cc1cc(C=O)c(C)n1-c1ccc(N2CCOCC2)cc1,16.6%[10 µM],-4.0%,3.16µM*,u,2.7%,0.2%
CCOC(=O)N1CCN(C(=O)COc2ccc([N+](=O)[O-])cc2)CC1,x,-17.0%,3.7%,-8.4%[46 µM],-1.3%,x
CCOc1cc(C=O)ccc1OCCSc1ccc(C)cc1,-2.2%[10 µM],-9.3%,u,-13.1%,3.9%,17.8µM*
O=C(CN1CCOCC1)Nc1ccc(Oc2ccc(NC(=O)CN3CCOCC3)cc2)cc1,-25.8%[0.074 µM],-3.0%,17.8µM*,10.0%,1.5%,u
CC(C)C1Nc2ccc(C(=O)O)cc2C2C=CCC21 (configuration not stated),-10.8%[10 µM],-12.5%[9.22 µM],u,x,-6.7%,x
COc1ccc(-c2nn(-c3ccccc3)cc2/C=C(\C#N)S(=O)(=O)c2ccccc2)cc1OC,6.4%[10 µM],-3.6%,8.91µM*,-0.6%,-1.8%,-22.2%
CCCN1C(=O)/C(=C\c2ccncc2)SC1=Nc1ccccc1,8.4%[10 µM],-6.1%,-3.5%,u,-5.8%,31.6µM*
CC(=O)N1CCN(C2=NC(=O)C(=C3CCCCC3)S2)CC1,-0.5%[10 µM],0.9%,12.6µM*,-16.6%,3.5%,-8.9%
CC(Oc1ccccc1Cl)C(=O)/C=C/N(C)C (configuration not stated),-10.6%,3.6%,-3.0%,-3.7%,-1.0%,14.1µM*
COc1nn(CC(=O)N2N=C(C(F)F)CC2(O)C(F)F)cc1[N+](=O)[O-] (configuration not stated),17.3%[10 µM],-1.6%,6.2%,4.7%,1.2%,-18.2%

# Source: PubChem BioAssay (National Center for Advancing Translational Sciences (NCATS))
